Results filed as inconclusive are left out. Active and inactive are the calls of the source. Unless noted, calls come from the whole dose curve.

27 molecules from PubChem BioAssay (NCATS) can be followed below.

In one assay the target is Protein phosphatase 1D (Homo sapiens) (UniProt O15297). Description: Rhodamine-PBP qHTS Assay for Modulators of WT P53-Induced Phosphatase 1 (WIP1) (AID 1347425; active = well fitted curve in the direction sought with a large enough effect; note: % of control where 0% means no effect). The following applies: recombinant WIP1, Rhodamine-PBP phosphate fluorescence, real-time; series mostly up to 57.5 µM; activity change, negative = inhibition: at the top concentration. A digest of the protocol: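 WIP1 (5 nM final) was preincubated with compound for 1 hour at room temperature. It then dephosphorylated 10 uM VEPPL-pS-QETFS peptide in Tris-HCl pH 7.5 with 30 mM MgCl2. Released Pi was detected by 10 uM Rh-PBP fluorescence (ex 525/em 598 nm) read at 1-min intervals for 11 min, as delta f1 - f0.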
Sequence of Protein phosphatase 1D (Homo sapiens) (O15297 whole entry, looked up): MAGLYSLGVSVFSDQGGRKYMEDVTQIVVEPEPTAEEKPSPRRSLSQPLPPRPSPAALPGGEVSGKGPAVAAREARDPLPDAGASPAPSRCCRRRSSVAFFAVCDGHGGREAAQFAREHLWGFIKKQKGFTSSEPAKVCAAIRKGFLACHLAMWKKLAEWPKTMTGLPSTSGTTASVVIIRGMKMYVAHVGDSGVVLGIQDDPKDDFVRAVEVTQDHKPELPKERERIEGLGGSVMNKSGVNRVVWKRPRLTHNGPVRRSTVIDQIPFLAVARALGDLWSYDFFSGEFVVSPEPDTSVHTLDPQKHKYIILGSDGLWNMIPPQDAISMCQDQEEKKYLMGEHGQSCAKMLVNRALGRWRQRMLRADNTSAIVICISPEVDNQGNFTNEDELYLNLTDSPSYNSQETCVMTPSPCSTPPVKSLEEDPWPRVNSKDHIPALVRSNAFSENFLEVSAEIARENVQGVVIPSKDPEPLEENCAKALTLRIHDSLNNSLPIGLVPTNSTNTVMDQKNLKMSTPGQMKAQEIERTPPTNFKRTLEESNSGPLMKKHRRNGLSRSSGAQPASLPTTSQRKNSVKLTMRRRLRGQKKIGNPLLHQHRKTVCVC
As to `CN1C(=O)[C@@H](NC(=O)c2cc3ccccc3[nH]2)N=C(c2ccccc2)c2ccccc21`, the “activity change, negative = inhibition” value was -18.8% (inactive).
Still for that read-out and setting: under `CCCOC(=O)Cc1ccc(OCC(=O)N(CC)CC)c(OC)c1` stands 12.6% (inactive).
Turning to `ClCCCN1CCN(c2cccc(Cl)c2)CC1`, the “activity change, negative = inhibition” value was 8.51% (inactive).
Consider `CC(C)NCC(O)c1ccc(N)c(C#N)c1` (centres undefined), for which the “activity change, negative = inhibition” value is 6.71% (inactive).
On the same count and under the same terms, under `Clc1ccc(CSC(Cn2ccnc2)c2ccc(Cl)cc2Cl)cc1` (centres undefined) stands 7.93% (inactive); under `O=C(CBr)Nc1ccc(Cl)cc1C(=O)c1ccccc1F`, -10.2% (inactive).
Still for that read-out and setting: under `c1ccc2c(c1)Sc1ccccc1N2CC1CN2CCC1CC2` (centres undefined) stands 8.42% (inactive).
The same measure, in the same setting: under `OC(O)C(Cl)(Cl)Cl` stands 12.1% (inactive); under `CCOP(=S)(OCC)O/N=C(\C#N)c1ccccc1`, 4.2% (inactive); under `CCC(=O)OC1(c2ccccc2)CCN(C)CC1`, -7.43% [at 116 µM] (inactive).
`CC[C@]1(O)CC[C@H]2[C@@H]3CCC4=CCCC[C@@H]4[C@H]3CC[C@@]21C`: the “activity change, negative = inhibition” value was 5.64% (inactive).
Take `C[C@]12Cc3nonc3C[C@@H]1CC[C@@H]1[C@@H]2CC[C@@]2(C)[C@H]1CC[C@]2(C)O`: the “activity change, negative = inhibition” value is -10.2% (inactive).
Still for that read-out and setting: under `C[N+](C)(C)CCOC(=O)C(O)(c1ccccc1)c1ccccc1` stands 4.63% (inactive); under `CNC(=O)NC(O)C(Cl)(Cl)Cl` (centres undefined), 1.7% (inactive); under `COc1cc(CC#N)cc(OC)c1OC`, -0.179% (inactive).
Still for that read-out and setting: under `CCN1CCCC1CNC(=O)C(O)(c1ccccc1)c1ccccc1` (centres undefined) stands 11% (inactive).
The same measure, in the same setting: under `CCCCCCCCCCCC[N+](C)(C)CCOc1ccccc1` stands 16.5% (inactive); under `CC[C@H](O)C(C[C@H](C)N(C)C)(c1ccccc1)c1ccccc1`, -37.2% [at 116 µM] (inactive).
Take `COc1ccc2c3c1O[C@H]1[C@@H](O)C=C[C@H]4[C@@H](C2)N(C)CC[C@@]341`: the “activity change, negative = inhibition” value is 17.8% [at 116 µM] (inactive).
Still for that read-out and setting: under `C#C[C@]1(O)C=C[C@H]2[C@@H]3CCC4=CC(=O)CC[C@@H]4[C@H]3CC[C@@]21CC` stands 10.2% (inactive); under `Cc1nc2ccccc2c(=O)n1-c1ccccc1Cl`, -22.5% [at 116 µM] (inactive).

Test system in the next assay: not listed separately
Description: Primary qHTS for inhibitors of SARS-S pseudo-typed particle cell entry (AID 1479145). For activity change, negative = inhibition: % is set by controls: 0 for no effect and ±100 for the full control effect. Note: nearly all actives have a fitted effect of over 45% in size. The following applies: SARS-S pseudotyped particle cell entry, luciferase reporter; series mostly up to 57.1 µM; activity change, negative = inhibition: at the top concentration; outcome: at the top concentration. Background: In qHTS, concentration-response curves come from the screen itself.
On to `C[C@H](N)[C@H](O)c1ccc(O)c(O)c1`, for which the outcome was inactive.
In the case of `CC[C@]1(O)CC[C@H]2[C@@H]3CCC4=CCCC[C@@H]4[C@H]3CC[C@@]21C`, the “activity change, negative = inhibition” value was -35.4% (inactive).
Consider `Oc1ccc([C@H]2CNCc3c2ccc(O)c3O)cc1O`, for which the molecule was called inactive.
As to `CC(CC(C(N)=O)(c1ccccc1)c1ccccc1)N(C)C` (centres undefined), the “activity change, negative = inhibition” value is -11.3% (inactive).

Test system in another assay: not listed separately
In words: Primary qHTS for Huh7 cytotoxicity: counterscreen for inhibitors of MERS-S pseudotyped particle cell entry (AID 1479147). For activity change, negative = cytotoxicity: % is set by controls: 0 for no effect and ±100 for the full control effect. The note with it: cell viability read-out; series mostly up to 57.1 µM; activity change, negative = cytotoxicity: at the top concentration; outcome: at the top concentration.
With `C[C@H](N)[C@H](O)c1ccc(O)c(O)c1`, the outcome was inactive.
As for `Clc1ccc(CSC(Cn2ccnc2)c2ccc(Cl)cc2Cl)cc1` (centres undefined), the “activity change, negative = cytotoxicity” value is -22.2% (inactive).
The same measure, in the same setting: under `Clc1ccc(CO/N=C(\Cn2ccnc2)c2ccc(Cl)cc2Cl)c(Cl)c1` stands -14.9% (inactive).
Still for that read-out and setting: under `CC[C@]1(O)CC[C@H]2[C@@H]3CCC4=CCCC[C@@H]4[C@H]3CC[C@@]21C` stands -5.27% (inactive).
Take `C[C@]12Cc3nonc3C[C@@H]1CC[C@@H]1[C@@H]2CC[C@@]2(C)[C@H]1CC[C@]2(C)O`: the “activity change, negative = cytotoxicity” value was -21.5% (inactive).
Still for that read-out and setting: under `Cc1nnc2n1-c1sc(CCc3ccc(CC(C)C)cc3)cc1C(c1ccccc1Cl)=NC2C` (centres undefined) stands -0.0334% (inactive).
For the molecule `Oc1ccc([C@H]2CNCc3c2ccc(O)c3O)cc1O`, the outcome was inactive.
For `C[C@@H]1CN(C2CCC(C#N)(c3ccc(F)cc3)CC2)CC[C@]1(C(=O)O)c1ccccc1` (some centres undefined), the “activity change, negative = cytotoxicity” value was 3.4% (inactive).
The same measure, in the same setting: under `CCCCCCCCCCCC[N+](C)(C)CCOc1ccccc1` stands -21.3% (inactive).
On to `C#C[C@]1(O)C=C[C@H]2[C@@H]3CCC4=CC(=O)CC[C@@H]4[C@H]3CC[C@@]21CC`, for which the outcome was inactive.
On the same count and under the same terms, under `CC(CC(C(N)=O)(c1ccccc1)c1ccccc1)N(C)C` (centres undefined) stands “inactive”.

Test system in the next assay: not listed separately
Description: Primary qHTS for inhibitors of MERS-S pseudo-typed particle cell entry (AID 1479149). For activity change, negative = inhibition: % is set by controls: 0 for no effect and ±100 for the full control effect. Note: nearly all actives have a fitted effect of over 60% in size. Note: potency is the fitted concentration of half-maximal effect. The note with it: MERS-S pseudotyped particle entry, luciferase; series mostly up to 57.1 µM; activity change, negative = inhibition: at the top concentration; outcome: at the top concentration.
As to `C[C@H](N)[C@H](O)c1ccc(O)c(O)c1`, the molecule was classed as inactive.
Regarding `CC[C@]1(O)CC[C@H]2[C@@H]3CCC4=CCCC[C@@H]4[C@H]3CC[C@@]21C`, the “activity change, negative = inhibition” value is -24.2% (inactive).
With `Cc1nnc2n1-c1sc(CCc3ccc(CC(C)C)cc3)cc1C(c1ccccc1Cl)=NC2C` (centres undefined), the Potency is 20 µM (active).
Regarding `Oc1ccc([C@H]2CNCc3c2ccc(O)c3O)cc1O`, the molecule was classed as inactive.
Still for that read-out and setting: under `C[C@@H]1CN(C2CCC(C#N)(c3ccc(F)cc3)CC2)CC[C@]1(C(=O)O)c1ccccc1` (some centres undefined) stands “inactive”.
Consider `CCCCCCCCCCCC[N+](C)(C)CCOc1ccccc1`, for which the Potency was 22.4 µM (active).
With `C#C[C@]1(O)C=C[C@H]2[C@@H]3CCC4=CC(=O)CC[C@@H]4[C@H]3CC[C@@]21CC`, the “activity change, negative = inhibition” value is 0.642% (inactive).
As for `CC(CC(C(N)=O)(c1ccccc1)c1ccccc1)N(C)C` (centres undefined), the molecule was called inactive.

Test system in the next assay: not listed separately
In words: Primary qHTS for Vero E6 cytotoxicity: counterscreen for inhibitors of SARS-S pseudo-typed particle cell entry (AID 1479150). For activity change, negative = cytotoxicity: % is set by controls: 0 for no effect and ±100 for the full control effect. The following applies: cell viability; series mostly up to 57.1 µM; activity change, negative = cytotoxicity: at the top concentration; outcome: at the top concentration.
In the case of `C[C@H](N)[C@H](O)c1ccc(O)c(O)c1`, the “activity change, negative = cytotoxicity” value is 4.81% (inactive).
As to `Clc1ccc(CO/N=C(\Cn2ccnc2)c2ccc(Cl)cc2Cl)c(Cl)c1`, the “activity change, negative = cytotoxicity” value was -18.6% (inactive).
On the same count and under the same terms, under `c1ccc2c(c1)Sc1ccccc1N2CC1CN2CCC1CC2` (centres undefined) stands -3.53% (inactive).
On to `CC[C@]1(O)CC[C@H]2[C@@H]3CCC4=CCCC[C@@H]4[C@H]3CC[C@@]21C`, for which the call was inactive.
As for `C[C@]12Cc3nonc3C[C@@H]1CC[C@@H]1[C@@H]2CC[C@@]2(C)[C@H]1CC[C@]2(C)O`, the outcome was inactive.
The same measure, in the same setting: under `Cc1nnc2n1-c1sc(CCc3ccc(CC(C)C)cc3)cc1C(c1ccccc1Cl)=NC2C` (centres undefined) stands “inactive”.
Still for that read-out and setting: under `Oc1ccc([C@H]2CNCc3c2ccc(O)c3O)cc1O` stands “inactive”.
On the same count and under the same terms, under `C[C@@H]1CN(C2CCC(C#N)(c3ccc(F)cc3)CC2)CC[C@]1(C(=O)O)c1ccccc1` (some centres undefined) stands “inactive”; under `C#C[C@]1(O)C=C[C@H]2[C@@H]3CCC4=CC(=O)CC[C@@H]4[C@H]3CC[C@@]21CC`, “inactive”.
For `CC(CC(C(N)=O)(c1ccccc1)c1ccccc1)N(C)C` (centres undefined), the molecule was classed as inactive.
